Test results reported in PubChem BioAssay AID1159580 (chemical genetic matrix, 2015).
In all, about 5,500 compounds went through this assay and about 2,000 (36%) were called active. Roughly 18% stayed inconclusive and do not appear here. The list shows a part of the results. A number with no mark means an inactive call. Rule as the data show it: active = normalized growth mostly below about 0.91 (no sharp cut-off); inconclusive = no clear call, values can overlap the other calls; inactive = mostly above about 0.92.

Experiment: chemical genetic growth profiling, strain panel (AID 1159580);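 also: tested at 20 µM; growth read once vehicle control cultures reached saturation at 30 °C; 1 = growth at the plate median or of vehicle wells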
Conditions: growth OD

## CC12CCCC(O)(C1)C1CC(C)(C)C1CC2 (configuration not stated)
S. cerevisiae deletion strains, locus YJR066W, strain TOR1, stronger effect = lower value
  normalized growth: 0.95
S. cerevisiae deletion strains, locus YKL009W, strain mrt4, stronger effect = lower value
  normalized growth: 1.02
S. cerevisiae deletion strains, locus YKL068W, stronger effect = lower value
  normalized growth: 1.01
S. cerevisiae deletion strains, locus YKL085W, strain MDH1 (second series), stronger effect = lower value
  normalized growth: 0.998
S. cerevisiae deletion strains, locus YKL085W, strain MDH1, stronger effect = lower value
  normalized growth: 0.998
S. cerevisiae deletion strains, locus YKL160W, strain elf1, stronger effect = lower value
  normalized growth: 0.954
S. cerevisiae deletion strains, locus YKR001C, strain vps1, stronger effect = lower value
  normalized growth: 1.02
S. cerevisiae deletion strains, locus YKR026C, strain gcn3, stronger effect = lower value
  normalized growth: 0.999
S. cerevisiae deletion strains, locus YKR091W, strain srl3, stronger effect = lower value
  normalized growth: 0.991
S. cerevisiae deletion strains, locus YLL001W, strain dnm1, stronger effect = lower value
  normalized growth: 0.925
S. cerevisiae deletion strains, locus YLL026W, stronger effect = lower value
  normalized growth: 0.982
S. cerevisiae deletion strains, locus YLL041C, strain sdh2, stronger effect = lower value
  normalized growth: 0.982
S. cerevisiae deletion strains, locus YLR027C, strain aat2, stronger effect = lower value
  normalized growth: 0.948
S. cerevisiae deletion strains, locus YLR039C, strain RIC1, stronger effect = lower value
  normalized growth: 0.972
S. cerevisiae deletion strains, locus YLR058C, strain SHM2, stronger effect = lower value
  normalized growth: 1.01
S. cerevisiae deletion strains, locus YLR102C, strain apc9, stronger effect = lower value
  normalized growth: 1.01
S. cerevisiae deletion strains, locus YLR113W, strain HOG1, stronger effect = lower value
  normalized growth: 0.939
S. cerevisiae deletion strains, locus YLR221C, strain rsa3, stronger effect = lower value
  normalized growth: 0.983
S. cerevisiae deletion strains, locus YLR258W, strain gsy2, stronger effect = lower value
  normalized growth: 0.961
S. cerevisiae deletion strains, locus YLR262C, strain YPT6 (second series), stronger effect = lower value
  normalized growth: 0.878
S. cerevisiae deletion strains, locus YLR262C, strain YPT6, stronger effect = lower value
  normalized growth: 1.01
S. cerevisiae deletion strains, locus YLR268W, strain sec22, stronger effect = lower value
  normalized growth: 0.992
S. cerevisiae deletion strains, locus YLR320W, strain mms22, stronger effect = lower value
  normalized growth: 0.937
S. cerevisiae deletion strains, locus YLR342W, strain FKS1, stronger effect = lower value
  normalized growth: 0.918
S. cerevisiae deletion strains, locus YLR357W, strain rsc2, stronger effect = lower value
  normalized growth: 0.984
S. cerevisiae deletion strains, locus YLR370C, strain arc18, stronger effect = lower value
  normalized growth: 0.981
S. cerevisiae deletion strains, locus YLR371W, strain rom2, stronger effect = lower value
  normalized growth: 1.01
S. cerevisiae deletion strains, locus YLR384C, strain iki3, stronger effect = lower value
  normalized growth: 1.01
S. cerevisiae deletion strains, locus YLR418C, strain cdc73, stronger effect = lower value
  normalized growth: 1.1
S. cerevisiae deletion strains, locus YML016C, strain PPZ1, stronger effect = lower value
  normalized growth: 1.01
S. cerevisiae deletion strains, locus YML032C, strain rad52, stronger effect = lower value
  normalized growth: 1.02
S. cerevisiae deletion strains, locus YML120C, strain ndi1, stronger effect = lower value
  normalized growth: 1
S. cerevisiae deletion strains, locus YML124C, strain tub3, stronger effect = lower value
  normalized growth: 1.01
S. cerevisiae deletion strains, locus YMR058W, strain fet3, stronger effect = lower value
  normalized growth: 0.985
S. cerevisiae deletion strains, locus YMR078C, strain ctf18, stronger effect = lower value
  normalized growth: 1.02
S. cerevisiae deletion strains, locus YMR125W, strain sto1, stronger effect = lower value
  normalized growth: 0.974
S. cerevisiae deletion strains, locus YMR129W, stronger effect = lower value
  normalized growth: 1.01
S. cerevisiae deletion strains, locus YMR205C, strain PFK2, stronger effect = lower value
  normalized growth: 0.861 (active)
S. cerevisiae deletion strains, locus YMR223W, strain ubp8, stronger effect = lower value
  normalized growth: 1.02
S. cerevisiae deletion strains, locus YMR231W, strain pep5, stronger effect = lower value
  normalized growth: 0.996
S. cerevisiae deletion strains, locus YMR263W, strain SAP30, stronger effect = lower value
  normalized growth: 1.01
S. cerevisiae deletion strains, locus YMR307W, strain GAS1, stronger effect = lower value
  normalized growth: 0.968
S. cerevisiae deletion strains, locus YNL067W, strain RPL9B, stronger effect = lower value
  normalized growth: 1.02
S. cerevisiae deletion strains, locus YNL071W, strain lat1, stronger effect = lower value
  normalized growth: 0.859 (active)
S. cerevisiae deletion strains, locus YNL153C, strain GIM3, stronger effect = lower value
  normalized growth: 1.02
S. cerevisiae deletion strains, locus YNL183C, strain NPR1, stronger effect = lower value
  normalized growth: 0.953
S. cerevisiae deletion strains, locus YNL209W, strain ssb2, stronger effect = lower value
  normalized growth: 1
S. cerevisiae deletion strains, locus YNL233W, strain BNI4, stronger effect = lower value
  normalized growth: 1.02
S. cerevisiae deletion strains, locus YNL248C, strain rpa49, stronger effect = lower value
  normalized growth: 1.01
S. cerevisiae deletion strains, locus YNL250W, strain rad50, stronger effect = lower value
  normalized growth: 1.04
S. cerevisiae deletion strains, locus YNL271C, strain bni1, stronger effect = lower value
  normalized growth: 0.998
S. cerevisiae deletion strains, locus YNL298W, strain CLA4, stronger effect = lower value
  normalized growth: 0.993
S. cerevisiae deletion strains, locus YNL307C, strain MCK1, stronger effect = lower value
  normalized growth: 1.02
S. cerevisiae deletion strains, locus YNL322C, strain KRE1 (second series), stronger effect = lower value
  normalized growth: 0.974
S. cerevisiae deletion strains, locus YNL322C, strain KRE1, stronger effect = lower value
  normalized growth: 1.01
S. cerevisiae deletion strains, locus YNR049C, strain mso1, stronger effect = lower value
  normalized growth: 1
S. cerevisiae deletion strains, locus YNR052C, strain pop2, stronger effect = lower value
  normalized growth: 1.03
S. cerevisiae deletion strains, locus YOL012C, strain htz1
  normalized growth: 1.39
S. cerevisiae deletion strains, locus YOL147C, strain pex11, stronger effect = lower value
  normalized growth: 0.997
S. cerevisiae deletion strains, locus YOR001W, strain rrp6, stronger effect = lower value
  normalized growth: 1.05
S. cerevisiae deletion strains, locus YOR061W, strain CKA2, stronger effect = lower value
  normalized growth: 1
S. cerevisiae deletion strains, locus YOR069W, strain VPS5, stronger effect = lower value
  normalized growth: 1.01
S. cerevisiae deletion strains, locus YOR070C, strain gyp1, stronger effect = lower value
  normalized growth: 0.975
S. cerevisiae deletion strains, locus YOR080W, strain dia2, stronger effect = lower value
  normalized growth: 1.01
S. cerevisiae deletion strains, locus YOR083W, strain WHI5, stronger effect = lower value
  normalized growth: 0.956
S. cerevisiae deletion strains, locus YOR106W, strain vam3, stronger effect = lower value
  normalized growth: 0.986
S. cerevisiae deletion strains, locus YOR136W, strain idh2, stronger effect = lower value
  normalized growth: 1.01
S. cerevisiae deletion strains, locus YOR144C, strain elg1, stronger effect = lower value
  normalized growth: 1
S. cerevisiae deletion strains, locus YOR184W, strain ser1, stronger effect = lower value
  normalized growth: 0.978
S. cerevisiae deletion strains, locus YOR231W, strain MKK1, stronger effect = lower value
  normalized growth: 0.973
S. cerevisiae deletion strains, locus YOR265W, strain rbl2, stronger effect = lower value
  normalized growth: 0.999
S. cerevisiae deletion strains, locus YOR270C, strain vph1, stronger effect = lower value
  normalized growth: 0.709 (active)
S. cerevisiae deletion strains, locus YOR290C, strain snf2, stronger effect = lower value
  normalized growth: 0.954
S. cerevisiae deletion strains, locus YOR316C, strain cot1, stronger effect = lower value
  normalized growth: 1.01
S. cerevisiae deletion strains, locus YPL051W, strain arl3, stronger effect = lower value
  normalized growth: 0.939
S. cerevisiae deletion strains, locus YPL055C, strain LGE1, stronger effect = lower value
  normalized growth: 1.01
S. cerevisiae deletion strains, locus YPL078C, strain atp4, stronger effect = lower value
  normalized growth: 0.941
S. cerevisiae deletion strains, locus YPL106C, strain sse1, stronger effect = lower value
  normalized growth: 0.892
S. cerevisiae deletion strains, locus YPL240C, strain hsp82, stronger effect = lower value
  normalized growth: 0.991
S. cerevisiae deletion strains, locus YPL241C, strain CIN2, stronger effect = lower value
  normalized growth: 0.999
S. cerevisiae deletion strains, locus YPL256C, strain CLN2, stronger effect = lower value
  normalized growth: 0.958
S. cerevisiae deletion strains, locus YPR119W, strain clb2, stronger effect = lower value
  normalized growth: 1.02
S. cerevisiae deletion strains, locus YPR141C, strain kar3, stronger effect = lower value
  normalized growth: 1
S. cerevisiae deletion strains, locus YPR163C, strain tif3, stronger effect = lower value
  normalized growth: 1.02
S. cerevisiae deletion strains, locus YPR167C, strain met16, stronger effect = lower value
  normalized growth: 1.01
S. cerevisiae deletion strains, strain wtn01, stronger effect = lower value
  normalized growth: 1.01
S. cerevisiae strains, strain wild type, stronger effect = lower value
  normalized growth: 1.01
